From article PMC11006913 come the findings set out here.

Some targets named below: ALX4 (Homo sapiens, UniProt Q9H161 200-286, Q225E); SHOX (Homo sapiens, UniProt O15266 103-189, R173C); HESX1 (Homo sapiens, UniProt Q9UBX0 95-180, R109Q).
Holding throughout (test): PBM; 200 nM protein, PBS
Holding throughout (conditions): dsDNA, one strand shown

In test [1] the target is PRRX1 (Homo sapiens, UniProt P54821 80-166, F113S).
For test [2], the target named is PRRX1 (Homo sapiens, UniProt P54821 80-166).
Test [3] addresses HOXB6 (Homo sapiens, UniProt P17509 132-218, K202E).
Test [4] has as its target HOXB6 (Homo sapiens, UniProt P17509 132-218).
Test [5] has as its target ALX1 (Homo sapiens, UniProt Q15699 118-204, L144V).
Another test deals with T1, PAX4 (Homo sapiens, UniProt O43316 9-242, R200Q).
T1 sequence: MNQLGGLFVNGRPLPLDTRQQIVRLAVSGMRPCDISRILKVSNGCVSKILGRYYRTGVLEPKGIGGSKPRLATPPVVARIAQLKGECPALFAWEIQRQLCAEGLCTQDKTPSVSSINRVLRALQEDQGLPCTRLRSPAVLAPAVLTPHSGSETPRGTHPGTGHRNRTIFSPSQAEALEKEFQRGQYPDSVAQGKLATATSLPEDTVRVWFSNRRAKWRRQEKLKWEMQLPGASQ

Test [6] addresses ALX1 (Homo sapiens, UniProt Q15699 118-204, L144R).
Test [7] addresses ALX3 (Homo sapiens, UniProt O95076 139-225, L168Q).
In test [8] the target is ALX3 (Homo sapiens, UniProt O95076 139-225, L168V).
For test [9], the target named is ALX1 (Homo sapiens, UniProt Q15699 118-204).
ALX1 (Homo sapiens, UniProt Q15699 118-204), sequence (Q15699 118-204): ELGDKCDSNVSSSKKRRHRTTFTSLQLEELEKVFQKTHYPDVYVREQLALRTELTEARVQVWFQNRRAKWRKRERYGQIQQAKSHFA

PRRX1 (Homo sapiens, UniProt P54821 80-166), sequence (P54821 80-166): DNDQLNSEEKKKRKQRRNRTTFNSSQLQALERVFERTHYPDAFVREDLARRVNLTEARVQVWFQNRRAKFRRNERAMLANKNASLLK
PRRX1 (Homo sapiens, UniProt P54821 80-166, F113S), sequence (P54821 80-166 F113S): as the sequence (P54821 80-166) above, with F34S counted along it
ALX4, sequence (Q9H161 200-286 Q225E): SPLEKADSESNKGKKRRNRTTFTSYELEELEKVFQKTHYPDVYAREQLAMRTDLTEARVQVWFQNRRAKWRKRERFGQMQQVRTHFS
ALX3 (Homo sapiens, UniProt O95076 139-225, L168Q), sequence (O95076 139-225 L168Q): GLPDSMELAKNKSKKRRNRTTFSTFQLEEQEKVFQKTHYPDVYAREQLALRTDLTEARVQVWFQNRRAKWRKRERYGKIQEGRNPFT
ALX1 (Homo sapiens, UniProt Q15699 118-204, L144V), sequence (Q15699 118-204 L144V): as the sequence (Q15699 118-204) above, with L27V counted along it
ALX1 (Homo sapiens, UniProt Q15699 118-204, L144R), sequence (Q15699 118-204 L144R): as the sequence (Q15699 118-204) above, with L27R counted along it
SHOX, sequence (O15266 103-189 R173C): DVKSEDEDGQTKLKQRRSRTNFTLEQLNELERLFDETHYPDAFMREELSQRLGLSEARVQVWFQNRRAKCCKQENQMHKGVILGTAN
HOXB6 (Homo sapiens, UniProt P17509 132-218, K202E), sequence (P17509 132-218 K202E): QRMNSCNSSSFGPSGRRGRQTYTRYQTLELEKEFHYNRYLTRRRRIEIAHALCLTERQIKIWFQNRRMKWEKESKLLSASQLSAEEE
ALX3 (Homo sapiens, UniProt O95076 139-225, L168V), sequence (O95076 139-225 L168V): as the sequence (O95076 139-225 L168Q) above, with Q30V counted along it
HESX1, sequence (Q9UBX0 95-180 R109Q): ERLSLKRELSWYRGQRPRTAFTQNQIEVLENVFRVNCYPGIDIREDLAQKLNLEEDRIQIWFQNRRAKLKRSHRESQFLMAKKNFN
HOXB6 (Homo sapiens, UniProt P17509 132-218), sequence (P17509 132-218): as the sequence (P17509 132-218 K202E) above, with E71K counted along it

Regarding CGTCTGGA, the binding signal was 9.4 upbm affinity estimate (log intensity, higher = more binding, comparable within an allelic series) with PRRX1 [1] and 9.19 upbm affinity estimate (log intensity, higher = more binding, comparable within an allelic series) with PRRX1 [2].
Take GCTCCAGA: the binding signal was 9.35 upbm affinity estimate (log intensity, higher = more binding, comparable within an allelic series) with PRRX1 [1] and 9.02 upbm affinity estimate (log intensity, higher = more binding, comparable within an allelic series) with PRRX1 [2].
Regarding GCCGGACC, the binding signal is 9.13 upbm affinity estimate (log intensity, higher = more binding, comparable within an allelic series) with PRRX1 [1]; 8.9 upbm affinity estimate (log intensity, higher = more binding, comparable within an allelic series) with HOXB6 [3]; 9.39 upbm affinity estimate (log intensity, higher = more binding, comparable within an allelic series) in the test with PRRX1 [2]; 8.93 upbm affinity estimate (log intensity, higher = more binding, comparable within an allelic series) with HOXB6 [4].
In the case of AATTAAAC, the binding signal was 11.1 upbm affinity estimate (log intensity, higher = more binding, comparable within an allelic series) with PRRX1 [1]; 12.8 upbm affinity estimate (log intensity, higher = more binding, comparable within an allelic series) in the test with ALX4; 11.3 upbm affinity estimate (log intensity, higher = more binding, comparable within an allelic series) in the test with ALX1 [5]; 11.8 upbm affinity estimate (log intensity, higher = more binding, comparable within an allelic series) with PAX4; 9.29 upbm affinity estimate (log intensity, higher = more binding, comparable within an allelic series) in the test with SHOX; 11 upbm affinity estimate (log intensity, higher = more binding, comparable within an allelic series) with ALX1 [6]. For the same sequence, the binding signal in the test with HESX1 is 8.69 upbm affinity estimate (log intensity, higher = more binding, comparable within an allelic series); in the test with ALX3 [7], 10.2 upbm affinity estimate (log intensity, higher = more binding, comparable within an allelic series); in the test with ALX3 [8], 9.91 upbm affinity estimate (log intensity, higher = more binding, comparable within an allelic series); in the test with ALX1 [9], 12 upbm affinity estimate (log intensity, higher = more binding, comparable within an allelic series).
CGCGTCAG: the binding signal with PRRX1 [1] was 9.4 upbm affinity estimate (log intensity, higher = more binding, comparable within an allelic series); with PRRX1 [2], 9.26 upbm affinity estimate (log intensity, higher = more binding, comparable within an allelic series).
Regarding CCCCTTGC, the binding signal was 9.32 upbm affinity estimate (log intensity, higher = more binding, comparable within an allelic series) in the test with PRRX1 [1] and 9.53 upbm affinity estimate (log intensity, higher = more binding, comparable within an allelic series) in the test with PRRX1 [2].
Turning to CTCCGTAC, the binding signal with PRRX1 [1] was 9.47 upbm affinity estimate (log intensity, higher = more binding, comparable within an allelic series); in the test with PRRX1 [2], 9.24 upbm affinity estimate (log intensity, higher = more binding, comparable within an allelic series).
Consider ATTACAAC, for which the binding signal is 10.3 upbm affinity estimate (log intensity, higher = more binding, comparable within an allelic series) with PRRX1 [1] and 12.1 upbm affinity estimate (log intensity, higher = more binding, comparable within an allelic series) in the test with PRRX1 [2].
In the case of ATCAATTC, the binding signal with PRRX1 [1] was 10.1 upbm affinity estimate (log intensity, higher = more binding, comparable within an allelic series); in the test with PRRX1 [2] it was 11.9 upbm affinity estimate (log intensity, higher = more binding, comparable within an allelic series).
Take CCGGGGTC: the binding signal with PRRX1 [1] was 9.27 upbm affinity estimate (log intensity, higher = more binding, comparable within an allelic series); with PRRX1 [2], 9.54 upbm affinity estimate (log intensity, higher = more binding, comparable within an allelic series).
Regarding CCGAACCC, the binding signal in the test with PRRX1 [1] was 9.23 upbm affinity estimate (log intensity, higher = more binding, comparable within an allelic series); with PRRX1 [2], 9.29 upbm affinity estimate (log intensity, higher = more binding, comparable within an allelic series).
In the case of CAAATGAG, the binding signal in the test with PRRX1 [1] was 10.1 upbm affinity estimate (log intensity, higher = more binding, comparable within an allelic series); with PRRX1 [2], 11.5 upbm affinity estimate (log intensity, higher = more binding, comparable within an allelic series).
On to CCAGGGAG, for which the binding signal with PRRX1 [1] is 9.19 upbm affinity estimate (log intensity, higher = more binding, comparable within an allelic series); with PRRX1 [2], 8.8 upbm affinity estimate (log intensity, higher = more binding, comparable within an allelic series).
Consider ACGTCGCC, for which the binding signal in the test with PRRX1 [1] is 9.31 upbm affinity estimate (log intensity, higher = more binding, comparable within an allelic series); with PRRX1 [2], 9.36 upbm affinity estimate (log intensity, higher = more binding, comparable within an allelic series).
On to GCAAGGCC, for which the binding signal with PRRX1 [1] is 9.45 upbm affinity estimate (log intensity, higher = more binding, comparable within an allelic series); in the test with PRRX1 [2], 9.29 upbm affinity estimate (log intensity, higher = more binding, comparable within an allelic series).
As for AGGTTCGC, the binding signal in the test with PRRX1 [1] is 9.34 upbm affinity estimate (log intensity, higher = more binding, comparable within an allelic series); with PRRX1 [2] it was 9.02 upbm affinity estimate (log intensity, higher = more binding, comparable within an allelic series).
As for CCCGTACG, the binding signal in the test with PRRX1 [1] was 9.21 upbm affinity estimate (log intensity, higher = more binding, comparable within an allelic series); in the test with PRRX1 [2], 9.33 upbm affinity estimate (log intensity, higher = more binding, comparable within an allelic series).
Take ATTTTTAA: the binding signal was 10.4 upbm affinity estimate (log intensity, higher = more binding, comparable within an allelic series) with PRRX1 [1] and 12 upbm affinity estimate (log intensity, higher = more binding, comparable within an allelic series) with PRRX1 [2].
With CGGAGCGC, the binding signal with PRRX1 [1] was 9.18 upbm affinity estimate (log intensity, higher = more binding, comparable within an allelic series); with PRRX1 [2], 9.3 upbm affinity estimate (log intensity, higher = more binding, comparable within an allelic series).
